45 compounds from PubChem BioAssay AID2685 (National Center for Advancing Translational Sciences (NCATS), 2010) can be followed below.

Each structure is given as a SMILES string. The campaign covered roughly 320,000 compounds. About 2,100 (0.66%) were called active. About 53% were inconclusive and are not listed. The call rests on the fitted dose curve; in most records, active means well fitted inhibition curve with a large enough effect in the signal ratio, with a control signal flat (not every such curve was filed as active); inconclusive means small, poorly fitted or top-dose-only effect, or effect the other way, or a change in a side signal; inactive means flat fitted curve, though single readings scatter; the % refers to the signal ratio. Many of the other results were omitted from the sample, so actives are more common in it than they were.
Potency means the concentration at half of the fitted maximal effect.

The test is described as follows: qHTS Assay for Lipid Storage Modulators in Drosophila S3 Cells.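 On cell number change: cells counted by Cell Tracker Red CMTPX staining in the red channel.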 On lipid storage change, negative = inhibition: on the % scale 0 is the no-effect control and ±100 the full control effect. To be noted: BODIPY lipid droplet fluorescence, 18-24 h, cells fed with added oleic acid; cell number change: measured here: cell count max response; series mostly up to 46.1 µM; lipid storage change, negative = inhibition: at the top concentration. An outline of the steps: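 Drosophila S3 cells loaded with oleic acid (400 uM, as added) and compounds at several concentrations; lipid droplets imaged by 488-nm laser-scanning cytometry, 500–530 nm intensity and object ratio to cell channel. Percent activity normalized to 20 uM Triacsin C.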
For `CC(C)CN(CC(C)C)C(=O)COn1nnc2ccc(S(=O)(=O)N3CCOCC3)cc21`, the “lipid storage change, negative = inhibition” value is 4.64% (inactive) and the cell number change is 3.81%.

As to `O=C(CSc1ncnc2scc(-c3ccc(F)cc3)c12)c1ccc2c(c1)OCCO2`, the “lipid storage change, negative = inhibition” value is 8.68% (inactive) and the cell number change turned out to be 7.81%. Take `O=C1c2cccc3cccc(c23)C(=O)N1Nc1ccccc1`: the “lipid storage change, negative = inhibition” value is -24.6% (inactive) and the cell number change was 13.9%. In the same order, the values of `CCOc1ccc(NC(=O)COc2ccc3c(c2)CCC3)cc1OC` are 0.757% (inactive) and -12.3%.

For the compound `C/C(=N/NC(=O)c1ccc2nc[nH]c2c1)c1cccs1`, the “lipid storage change, negative = inhibition” value was 10.5% (inactive) and the cell number change was 9.11%.

For `COc1ccc2[nH]c(C)c(CN3CCCCC3)c(=O)c2c1`, the “lipid storage change, negative = inhibition” value is -27.3% (inactive) and the cell number change is -15.2%. Take `COC(=O)c1ccc(COC(=O)Cc2n[nH]c(=O)c3ccccc23)cc1`: the “lipid storage change, negative = inhibition” value was 16% (inactive). In the case of `C/C(=N\NC(=O)c1cccs1)c1cccnc1`, the “lipid storage change, negative = inhibition” value is -0.0778% (inactive) and the cell number change is 20.6%. Take `CCOC(=O)C1(Cc2ccccc2C(F)(F)F)CCN(C2CCN(C(C)=O)CC2)CC1`: the “lipid storage change, negative = inhibition” value is 6.45% (inactive) and the cell number change is 11.4%. For `CCC(c1nnnn1Cc1ccco1)N1CCC(C(N)=O)CC1` (stereo unspecified), the Potency is 5.8 µM (active) and the cell number change was -7.68%. On to `COc1cccc(NC(=O)CN(C)C(=O)c2ccc(S(=O)(=O)Nc3ccccc3C)cc2)c1`, for which the “lipid storage change, negative = inhibition” value was 0.588% (inactive) and the cell number change was -4.07%. The matching figures for `CCN1C(=NCc2ccco2)N[C@@H](c2cccc(F)c2)C(C(=O)OC)=C1C`: -18% (inactive) and 16.3%.

For `Cc1cc(C)n(-c2ccc(C(=O)NC3CCCCC3)cc2)n1`, the “lipid storage change, negative = inhibition” value was 14.6% (inactive) and the cell number change worked out at 17.4%. With `CCN1CCN(S(=O)(=O)c2cccc3nsnc23)CC1`, the “lipid storage change, negative = inhibition” value is -15.7% (inactive) and the cell number change stood at -12.7%. As to `COc1ccc(S(=O)(=O)N2CCN(CC(=O)c3[nH]c(C)c(C(C)=O)c3C)CC2)cc1OC`, the “lipid storage change, negative = inhibition” value is 8.72% (inactive) and the cell number change was found to be 3.31%. Turning to `Cc1ccccc1C(=O)Nc1ccc2nc3n(c(=O)c2c1)CCCC3`, the “lipid storage change, negative = inhibition” value was -12.1% (inactive) and the cell number change is 22.5%. For `CC(C)(C)C1CCc2c(sc(NC(=O)CSc3nnc(-c4ccccc4)o3)c2C#N)C1` (stereo unspecified), the Potency is 4.11 µM (active) and the cell number change is -0.658%. Regarding `O=C(CCN1C(=O)C2C3C=CC(C3)C2C1=O)NC1CCCCC1` (stereo unspecified), the result was inactive. Consider `CC(C)CCn1c(CN(C)Cc2ccccc2)nc2c1c(=O)n(C)c(=O)n2C`, for which the “lipid storage change, negative = inhibition” value was 15.2% (inactive) and the cell number change is -8.94%. Turning to `NC(=O)C1(N2CCCCC2)CCN(C(=O)CSc2nc3ccccc3s2)CC1`, the result was inactive and the cell number change worked out at -22.8%. For `COc1ccc(CCNC(=O)C2CCN(C(=O)c3ccc(Cl)cc3)CC2)cc1`, the “lipid storage change, negative = inhibition” value is 17.4% (inactive) and the cell number change was -13.5%. Take `O=C(Sc1cccc2cccnc12)c1ccccc1Br`: the Potency was 7.31 µM (active) and the cell number change was 4.44%.

As to `CCCc1cc(=O)n2[nH]c(C)c(-c3ccc(OC)cc3)c2n1`, the Potency was 18.4 µM (active) and the cell number change is 16.5%.

For the compound `C=CCN(C(=O)Cn1c(C(=O)OC)cc2oc(C)cc21)c1ccccc1`, the “lipid storage change, negative = inhibition” value is -6.54% (inactive) and the cell number change was -13%. With `CN1C(C(=O)NCc2ccco2)CC2Cn3c(nc4cc5ccccc5cc43)C21` (stereo unspecified), the “lipid storage change, negative = inhibition” value is 11.7% (inactive) and the cell number change was 2.89%. With `O=c1[nH]c2ccccc2nc1C(F)(F)F`, the “lipid storage change, negative = inhibition” value was 8.88% (inactive) and the cell number change stood at 17.1%. In the same order, the values of `CCOC(=O)c1[nH]c(C)c(C(=O)NCCCN2CCOCC2)c1C` are 10.9% (inactive) and 18.3%. On to `CCn1c2ccccc2c2cc(NC(=O)CN(C)CC(=O)Nc3ccc(N4CCOCC4)cc3)ccc21`, for which the cell number change was -4.9% and the lipid storage change, negative = inhibition is -0.511% [at 9.22 µM] (inactive). In the case of `CCCc1ccc2oc(C(=O)N3CCN(CC(=O)NC(C)C)CC3)c(C)c2c1`, the Potency is 4.11 µM (active) and the cell number change is -11.6%. For the compound `O=C(NCCNc1nccc(C(F)(F)F)n1)c1cccc(C(F)(F)F)c1`, the “lipid storage change, negative = inhibition” value was 0.997% (inactive) and the cell number change was found to be 8.97%.

For the compound `CCc1ccc(C(=O)COC(=O)CNC(=O)CNC(=O)Cc2ccccc2)cc1`, the call was inactive and the cell number change is -4.14%. In the case of `CS(=O)(=O)N(C(=O)NC(=O)NC12CC3CC(CC(C3)C1)C2)C1CCCCC1`, the “lipid storage change, negative = inhibition” value is 2.98% (inactive) and the cell number change was found to be 9.2%. Turning to `O=C(Nc1ccc(N2CCCC2)c(Cl)c1)c1ccc([N+](=O)[O-])o1`, the “lipid storage change, negative = inhibition” value is -19.2% (inactive) and the cell number change is 2.06%. The matching figures for `Cc1ccc(-c2nnn(CCC(=O)N3CCCCC3C)n2)cc1` (stereo unspecified): 5.42% (inactive) and 10.5%. On to `COc1ccc(NC(=O)COC(=O)[C@@H]2CCCN2C(=O)c2cccs2)c(OC)c1`, for which the “lipid storage change, negative = inhibition” value was -14.7% (inactive) and the cell number change worked out at -0.232%. For `CCCc1cc(C(=O)Nc2cccc([N+](=O)[O-])c2)cs1`, the Potency was 20 µM (active) and the cell number change turned out to be 24.5%.

In the case of `C=C1CCC[C@]2(C)C[C@H]3OC(=O)C(CN4CCOCC4)[C@H]3C[C@@H]12` (stereo partly specified), the Potency was 8.2 µM (active) and the cell number change is -15.3%.

With `O=C(Nc1ccccc1)N1CCN(c2nc3ccccc3s2)CC1`, the outcome was inactive. Regarding `COc1ccc(C(=O)OCC(=O)NCCCc2ccccc2)c(OC)c1`, the “lipid storage change, negative = inhibition” value was 7.81% (inactive) and the cell number change was 26.9%. With `COc1cccc(C(=O)OC2CCCN(C)C2)c1` (stereo unspecified), the Potency was 23.1 µM (active) and the cell number change was -20.8%.

Consider `O=C(O)C1CCN(C(=O)c2ccccc2Cl)CC1`, for which the Potency was 18.4 µM (active) and the cell number change was 6.2%.

With `CC(=O)Nc1ccc(C(=O)NNC(=O)c2ccc(Cl)cc2)cc1`, the compound was called inactive.

Turning to `COc1ccc(OCC(=O)NCCCn2ccnc2)cc1`, the “lipid storage change, negative = inhibition” value is 19.8% (inactive) and the cell number change is 17.2%. On to `Cc1ccc(NC(=O)CSc2nc(N)cc(=O)[nH]2)cc1Cl`, for which the call was inactive and the cell number change was 22%.

In the case of `Cc1ccc(C(=O)NNC(=O)c2ccncc2)cc1C`, the “lipid storage change, negative = inhibition” value was 11.9% (inactive) and the cell number change amounted to 12.2%.
